Assay results: PubChem BioAssay (NCATS)
Records with an inconclusive call do not appear. A call without a number means that no potency is given here. Activity calls are given as the source filed them. Calls follow the shape of the dose curve; as a rule, active = well fitted curve in the direction sought with a large enough effect; inconclusive = small, poorly fitted or top-dose-only effect, or another doubt; inactive = no such curve, though single readings can be large; an effect the other way counts as inactive or inconclusive.

How the values were obtained:
[1] = target: Metallo-beta-lactamase type 2 (Klebsiella pneumoniae) (UniProt C7C422); assay: qHTS to identify inhibitors of the New Delhi Metallo-beta-lactamase (NDM): assay validation screen against the NCATS LOPAC Collection (AID 1794843);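 also: nitrocefin turnover by NDM-1 measured as 485 nm absorbance at plateau; series mostly up to about 38 µM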
Summary of the method: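 NDM-1 at 2 nM final in 50 mM HEPES pH 7.0 with 1 uM ZnSO4 and 0.01% Tween20 was preincubated with library compounds in DMSO. Nitrocefin (50 uM stock) was then added, and absorbance at 485 nm was read at the kinetic plateau.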

[2] = target: Glutathione peroxidase 1 (Homo sapiens) (UniProt P07203); assay: Primary qHTS Assay for Inhibitors of Recombinant Selenoprotein Glutathione Peroxidase 1 (GPX1) (AID 1845191); also: nearly all actives have a fitted effect of over 65% in size; also: potency is read from the fitted curve at half-maximal effect
Summary of the method: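 GR-coupled assay: compounds preincubated 30 min at room temperature with GPX1, then reaction started with CHP; final 10 nM GPX1, 1 mM GSH, 0.5 mM CHP, 0.5 mM NADPH, 100 nM GR, 0.01% BSA, pH 7.5 Tris buffer. NADPH fluorescence (340/450 nm) read at 0 and 15 min.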

[3] = target: Phospholipid hydroperoxide glutathione peroxidase GPX4 (Homo sapiens) (UniProt P36969); assay: Primary qHTS Assay for Inhibitors of Recombinant Selenoprotein Glutathione Peroxidase 4 (GPX4) (AID 1845192); also: nearly all actives have a fitted effect of over 65% in size
Summary of the method: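 GR-coupled assay: recombinant GPX4 preincubated 30 min with compound at room temperature; final 200 nM GPX4, 1 mM GSH, 0.5 mM cumene hydroperoxide, 0.5 mM NADPH, 100 nM GR, 0.01% BSA, pH 7.5 Tris. NADPH fluorescence (340/450 nm) read at 0 and 15 min.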

[4] = target: Luciferin 4-monooxygenase (Photinus pyralis) (UniProt P08659); assay: Primary firefly luciferase (FLuc) qHTS assay for identification of artifact compounds. (AID 1845220); also: nearly all actives have a fitted effect of over 60% in size; also: potency is read from the fitted curve at half-maximal effect
Summary of the method: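 Titrated compounds were incubated 15 min at RT, protected from light, with luciferin and ATP at 10 uM; reaction started with 10 nM FLuc, luminescence imaged at 5 min, and concentration-response fitted by Hill equation.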

[5] = Primary fluorescence-based thiol-reactive (MSTI) qHTS assay for identification of artifact compounds. (AID 1845221); also: nearly all actives have a fitted effect of over 65% in size; also: potency is read from the fitted curve at half-maximal effect
Summary of the method: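 Reactivity toward the thiol probe MSTI (4 uM) is scored by fluorescence at Ex/Em 525/598 nm after 1 h at room temperature. Acetyl-MSTI and MSTI define the activity scale.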

[6] = test system: Nanoluciferase (engineered Oplophorus gracilirostris luciferase); assay: Primary Nanoluciferase (NLuc) qHTS assay for identification of artifact compounds. (AID 1845222);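 also: NLuc secreted into diluted conditioned medium of S16 cells; series mostly up to about 54 µM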
Summary of the method: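 qHTS format, against NLuc in S16 cell-conditioned medium. Nano-Glo substrate 1:100 was added after 15 min at room temperature. Luminescence was taken after a further 5 min.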

[7] = Primary redox qHTS assay for identification of artifact compounds. (AID 1845223)
Summary of the method: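 Amplex Red (25 uM) and HRP (250 mU/mL) in HBSS, with compounds for 15 min, then 250 uM DTT for 30 min, room temperature, dark. Fluorescence 525/598 nm read; normalized to DMSO and 10 uM DA3003; Hill fit.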

Sequence of Metallo-beta-lactamase type 2 (Klebsiella pneumoniae) (C7C422 whole entry, looked up): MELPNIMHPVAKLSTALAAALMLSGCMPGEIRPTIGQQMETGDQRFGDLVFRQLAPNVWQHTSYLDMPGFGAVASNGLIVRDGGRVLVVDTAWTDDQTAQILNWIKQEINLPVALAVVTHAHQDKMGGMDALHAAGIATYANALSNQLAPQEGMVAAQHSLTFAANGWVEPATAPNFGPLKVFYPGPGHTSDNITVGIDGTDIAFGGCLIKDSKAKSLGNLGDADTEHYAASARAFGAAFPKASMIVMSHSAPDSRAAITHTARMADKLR
Sequence of Glutathione peroxidase 1 (Homo sapiens) (P07203 whole entry, looked up): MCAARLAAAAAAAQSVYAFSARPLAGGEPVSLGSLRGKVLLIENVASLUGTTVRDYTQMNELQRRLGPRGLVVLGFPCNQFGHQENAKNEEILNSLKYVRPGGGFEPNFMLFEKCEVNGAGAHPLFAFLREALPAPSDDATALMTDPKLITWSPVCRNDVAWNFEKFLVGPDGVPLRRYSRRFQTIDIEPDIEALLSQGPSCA
Sequence of Phospholipid hydroperoxide glutathione peroxidase GPX4 (Homo sapiens) (P36969 whole entry, looked up): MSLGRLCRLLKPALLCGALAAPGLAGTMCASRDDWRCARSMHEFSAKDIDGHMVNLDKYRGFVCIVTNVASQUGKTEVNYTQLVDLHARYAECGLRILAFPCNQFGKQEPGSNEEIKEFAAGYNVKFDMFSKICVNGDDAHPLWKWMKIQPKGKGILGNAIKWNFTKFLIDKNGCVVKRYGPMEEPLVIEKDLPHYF

Cc1cccc(C)c1OCC(C)N (stereo not drawn)
Potency [1]: inactive
Potency [2]: inactive
Potency [3]: inactive

CCN(CC)C(=O)c1ccc(O)c(OC)c1
Potency [1]: inactive
Potency [2]: inactive
Potency [3]: inactive

Clc1ccc(C(c2ccc(Cl)cc2)n2cc[n+](CC(OCc3ccc(Cl)cc3Cl)c3ccc(Cl)cc3Cl)c2)cc1 (stereo not drawn)
Potency [1]: inactive
Potency [2]: inactive
Potency [3]: inactive

O=C1NCC2(CCN(CCc3ccccc3)CC2)O1
Potency [1]: inactive
Potency [2]: inactive
Potency [3]: inactive

N[C@H](CSC(c1ccccc1)(c1ccccc1)c1ccccc1)C(=O)O
Potency [2]: inactive

Cc1ccc(F)c(NC(=O)Nc2ccc(-c3cccc4[nH]nc(N)c34)cc2)c1
Potency [2]: inactive

CC1(C)Cc2c(sc(NC(=S)NC(=O)c3ccccc3)c2C(=O)O)CO1
Potency [2]: inactive

CCc1ccc(OCc2ccccc2C(=O)Nc2ccc3nc(C)cc(N)c3c2)cc1
Potency [2]: inactive

COC(=O)[C@@H]1[C@H]2C[C@H]3c4[nH]c5ccccc5c4CCN3C[C@@H]2CC[C@@H]1O
Potency [1]: inactive
Potency [2]: inactive
Potency [3]: inactive
Potency [4]: inactive
Potency [5]: inactive
Potency [6]: inactive
outcome [7]: inactive

COC1CCC(N(C(=O)C2CCC(C)CC2)c2cc(C3=CCCCC3)sc2C(=O)O)CC1 (stereo not drawn)
Potency [2]: inactive

Clc1ccc(Cn2c(CN3CCCC3)nc3ccccc32)cc1
Potency [1]: inactive
Potency [2]: inactive
Potency [3]: inactive
Potency [4]: inactive
Potency [5]: inactive
Potency [6]: inactive
outcome [7]: inactive

CC1=C(/C=C/C(C)=C/C=C/C(C)=C/C(=O)Nc2ccc(O)cc2)C(C)(C)CCC1
Potency [1]: inactive
Potency [2]: inactive
Potency [3]: inactive

CCCCC1C(=O)N(c2ccccc2)N(c2ccccc2)C1=O
Potency [1]: inactive
Potency [2]: inactive
Potency [3]: inactive

CCNc1cc(NC2CCC(O)CC2)nc(Nc2ccc3c(ccn3Cc3ccccc3)c2)n1 (stereo not drawn)
Potency [2]: inactive
Potency [3]: inactive

CO[C@@H](C(=O)N1Cc2[nH]nc(NC(=O)c3ccc(N4CCN(C)CC4)cc3)c2C1)c1ccccc1
Potency [2]: inactive
Potency [3]: inactive

Cc1ccc(C(C)(O)c2nc3ccccc3s2)c(C)c1 (stereo not drawn)
Potency [2]: inactive
Potency [3]: inactive

O=C(O)C(O)Cc1ccc(O)c(O)c1 (stereo not drawn)
Potency [2]: inactive
Potency [3]: inactive

CN1[C@@H]2CCC[C@@H]1CC(NC(=O)c1nn(C)c3ccccc13)C2 (stereo partly drawn)
Potency [2]: inactive
Potency [3]: inactive

O=C(Nc1cc(Cl)cc2c1[nH]c1cnccc12)c1cccnc1
Potency [2]: inactive
Potency [3]: inactive

NC(CO)(CO)CCc1ccc(Sc2cccc(OCc3ccccc3)c2)cc1Cl
Potency [2]: inactive
Potency [3]: inactive

O=c1cc(-c2ccccc2)oc2cc(O)cc(O)c12
Potency [2]: inactive
Potency [3]: inactive

O=C(O)Cc1cccc2ccccc12
Potency [2]: inactive
Potency [3]: inactive

Cc1cnc(C(=O)O)c[n+]1[O-]
Potency [2]: inactive
Potency [3]: inactive

O=C(Nc1ccccc1Br)N[C@@H]1CCN(c2ccc(C(F)(F)F)cn2)C1
Potency [2]: inactive
Potency [3]: inactive

COc1cccc([C@@H](C)NCCCc2ccccc2Cl)c1
Potency [2]: inactive
Potency [3]: inactive

C[C@]12CCC3c4ccc(O)cc4CCC3C1CCC2=O (stereo partly drawn)
Potency [2]: inactive
Potency [3]: inactive

CCCCCNC(=O)N1CCC(CN(Cc2ccc(Cl)cc2)Cc2ccc([N+](=O)[O-])s2)C1 (stereo not drawn)
Potency [2]: 2.05 µM (active)
Potency [3]: inactive

COc1cc(NC(=O)c2ccc(-c3ccc(Cl)cc3)o2)cc(OC)c1
Potency [2]: inactive
Potency [3]: inactive

N#Cc1ccc(NC(=O)Nc2ccccc2Br)c2n[nH]nc12
Potency [2]: inactive
Potency [3]: inactive

O=C(N[C@@H](c1ccccc1)[C@@H]1CCCCN1)c1cccc(C(F)(F)F)c1Cl
Potency [2]: inactive
Potency [3]: inactive

c1ccc2c(-c3cnn4cc(-c5ccc(N6CCNCC6)cc5)cnc34)ccnc2c1
Potency [2]: inactive
Potency [3]: inactive

CC(C)C[C@H](CC(=O)O)C(=O)N[C@@H](Cc1c[nH]c2ccccc12)C(=O)N[C@@H](C)c1ccccc1
Potency [2]: inactive
Potency [3]: inactive

CC(=O)OC1C(C)OC(Oc2c(-c3ccc(O)cc3)oc3cc(O)cc(O)c3c2=O)C(O)C1OC(C)=O (stereo not drawn)
Potency [2]: inactive
Potency [3]: inactive

COc1ccc(-n2c(C)c([N+](=O)[O-])c3ccc(O)cc32)cc1
Potency [2]: inactive
Potency [3]: inactive

CO[C@H]1C[C@@H]2CC[C@@H](C)[C@@](O)(O2)C(=O)C(=O)N2CCCC[C@@H]2C(=O)O[C@H]([C@@H](C)C[C@@H]2CC[C@H](O)[C@H](OC)C2)CC(=O)[C@H](C)C=C(C)[C@@H](O)[C@@H](OC)C(=O)[C@H](C)C[C@H](C)C=CC=CC=C1C
Potency [2]: inactive
Potency [3]: inactive

Nc1ncnc2c1nc(Cl)n2[C@@H]1O[C@H](CO)[C@@H](O)[C@@H]1O
Potency [2]: inactive
Potency [3]: inactive

CC(C)OC(=O)C(C)(C)Oc1ccc(C(=O)c2ccc(Cl)cc2)cc1
Potency [2]: inactive
Potency [3]: inactive

O=c1c(-c2ccc(O)cc2)coc2cc(O)ccc12
Potency [2]: inactive
Potency [3]: inactive

Clc1cc(Cl)cc(CNc2ncncc2-c2ccc3c(c2)OCO3)c1
Potency [2]: inactive
Potency [3]: inactive

Cc1ccc(/C=N/NC(=O)c2ccccc2Oc2ccccc2)o1
Potency [2]: inactive
Potency [3]: inactive

O=C(NCc1ccncc1)C12C[C@H]3C[C@@H](C1)CC(c1ccc(Cl)cc1)(C3)C2
Potency [2]: inactive
Potency [3]: inactive

c1cc(-c2sc(-c3ccncc3)c(-c3ccncc3)c2-c2ccncc2)ccn1
Potency [2]: inactive
Potency [3]: inactive

O=C1C(Cl)=C(NCCN2CCOCC2)C(=O)c2ncccc21
Potency [2]: 9.16 µM (active)
Potency [3]: inactive

CC(C)(C(=O)NCC(F)(F)C(F)(F)F)C(=O)N[C@@H]1C(=O)Nc2ccccc2-c2ccccc21
Potency [2]: inactive
Potency [3]: inactive

N#C[C@H]1C[C@H]2C[C@@H]2N1C(=O)[C@@H](N)C12CC3CC(CC(O)(C3)C1)C2
Potency [2]: inactive
Potency [3]: inactive

CN(C)Cc1cccc(N=C(c2ccccc2)c2c(O)[nH]c3cc(C(=O)N(C)C)ccc23)c1
Potency [2]: inactive
Potency [3]: inactive

CC(C)(Cc1ccc2ccccc2c1)NC[C@@H](O)COc1cccc(Cl)c1C#N
Potency [2]: inactive
Potency [3]: inactive

Cc1ccc(C(=O)Nc2cccc(C(F)(F)F)c2)cc1Nc1nc(-c2cccnc2)nc2c1cnn2C
Potency [2]: inactive
Potency [3]: inactive

Oc1ccc(C2CCN(c3ccnc4ccccc34)CC2)cc1O
Potency [2]: inactive
Potency [3]: inactive

CCOC(CN1C(=O)[C@](CC(=O)Nc2ccc(C)cc2)(NC(=O)Nc2ccc(C)cc2)c2ccccc21)OCC
Potency [2]: inactive
Potency [3]: inactive

CO[C@H]1C(=O)[C@]2(C)[C@@H](OC)C[C@H]3OC[C@@]3(OC(C)=O)[C@H]2[C@H](OC(=O)c2ccccc2)[C@]2(O)C[C@H](OC(=O)[C@H](O)[C@@H](NC(=O)OC(C)(C)C)c3ccccc3)C(C)=C1C2(C)C
Potency [2]: inactive
Potency [3]: inactive

CN(C)Cc1ccc(-c2nc3cccc4c3n2CCNC4=O)cc1
Potency [2]: inactive
Potency [4]: inactive
Potency [5]: inactive
outcome [7]: inactive

CCOc1ccc(Nc2nc(-c3c(C)nc4ccccn34)cs2)cc1
Potency [2]: inactive
Potency [3]: inactive
Potency [4]: inactive
Potency [5]: 2.67 µM (active)
outcome [7]: inactive

NC(=O)c1cccc2[nH]c(-c3ccc([C@H]4CCCN4)cc3F)nc12
Potency [5]: inactive
Potency [6]: inactive
outcome [7]: inactive

NC(=O)c1ccc2nc(-c3ccc(Oc4ccc(Cl)cc4)cc3)[nH]c2c1
Potency [4]: 3.38 µM (active)
Potency [5]: inactive
Potency [6]: inactive
outcome [7]: inactive

C=C1C(=O)OC(CCCCCCCC)C1C(=O)O (stereo not drawn)
Potency [3]: inactive

COc1cc2nc(-c3ccc(N4CCN(C)CC4)cc3)nc(NCCN3CCOCC3)c2cc1OC
Potency [2]: inactive
Potency [4]: inactive
Potency [5]: inactive

CC(C)n1nc(-c2ccc3oc(N)nc3c2)c2c(N)ncnc21
Potency [2]: inactive
Potency [3]: inactive
Potency [4]: inactive
Potency [5]: inactive
outcome [7]: inactive
